Source: PubChem BioAssay AID1850 (Southern Research Specialized Biocontainment Screening …, 2009)
The campaign covered roughly 310,000 compounds. About 1,000 (0.32%) were called active. A selection follows. Measured potencies and affinities stand elsewhere. Values without a mark were called inactive. How the calls were made is not given here.

Experiment: PhoP regulon inhibitors, Salmonella typhi PhoP promoter GFP reporter, confirmatory (AID 1850);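 further: 0% = induced wells with vehicle and 100% = uninduced wells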
Conditions: fluorescence, 4 h, at 50 µM, hits give high values
O=C(CN(CCO)c1ccccc1)Nc1ccc(Cl)c(S(=O)(=O)N2CCOCC2)c1 gave an inhibition of -1.19%. Work on C=CCNc1ncnc2c1[nH]c1ccccc12 yielded an inhibition of -0.69%. With Clc1ccc2[nH]c3c(NCCN4CCOCC4)ncnc3c2c1 the inhibition was 0.11%. For Cc1ccc2[nH]c3c(NCc4ccccc4)ncnc3c2c1, the inhibition was -1.37%. Clc1ccc2[nH]c3c(NCC4CCCO4)ncnc3c2c1 (centres undefined) gave an inhibition of -14%. In the case of CCCNC(=O)c1oc2ccc3c(c2c1C)C=CC(C)(C)O3, the inhibition is reported as -5.94%. For Cc1nc2ccccn2c1C(=O)NNC(=S)Nc1ccc(Cl)cc1, the inhibition was 0.64%. In the case of COc1ccc(C[C@H]2CN3C(=NC[C@H]3Cc3ccccc3)N2CCNC(=O)c2ccc(C)c(Br)c2)cc1, the inhibition is reported as 26.2%. For Cc1ccc(C(=O)NCCN2C3=NC[C@H](Cc4ccc(O)cc4)N3C[C@H]2Cc2ccc(O)cc2)cc1Br, the inhibition was 12.4%. With O=C(Nc1ccnn1C1CCN(C/C=C/c2ccccc2)CC1)C1CCCC1 the inhibition was -2.03%. In the case of COC(=O)C1=NN(c2ccc(C)cc2)C2(S1)SC(C(C)=O)=C(C)N2c1ccccc1 (centres undefined), the inhibition is reported as -16.3%. Work on Cc1cc(Cl)ccc1OCC(O)CNCCc1ccc(S(N)(=O)=O)cc1 (centres undefined) yielded an inhibition of -14.1%. COc1ccc(NCC(O)COc2ccc(C(C)(C)C)cc2)cc1 (centres undefined) gave an inhibition of 10.5%. With OC(CNCCC(c1ccccc1)c1ccccc1)COc1ccccc1 (centres undefined) the inhibition was -4.1%. Work on COc1ccc(CCNCC(O)COc2ccc(Cl)cc2)cc1OC (centres undefined) yielded an inhibition of 5.92%. For OC(CNCc1ccc(Cl)cc1)COc1ccccc1 (centres undefined), the inhibition was 11.1%. Compound OC(CNCc1ccccc1)COc1ccccc1 (centres undefined) has an inhibition of 18.5%. With CC(=O)c1cccc(OCC(O)CNCCc2ccc(Cl)cc2)c1 (centres undefined) the inhibition was 4.73%. In the case of CC(C)(C)NCC(O)COc1ccc(Br)cc1 (centres undefined), the inhibition is reported as -6.26%. CC1=NN(C(=O)c2c(Br)cnn2C)C(O)(C(F)(F)F)C1 (centres undefined) gave an inhibition of 14.8%. CC(C)(C)c1ccc(C(=O)NNC(=S)NC(=O)c2cccnc2)cc1 gave an inhibition of 7.73%. In the case of CCn1c(SCC(=O)Nc2oc(C)c3c(C)n[nH]c(=O)c23)nc2sc(C)c(C)c2c1=O, the inhibition is reported as -1.81%. CCOc1ccc(NC(=O)C2CCCN(S(=O)(=O)c3ccc4[nH]c(=O)ccc4c3)C2)cc1 (centres undefined) gave an inhibition of 4.78%. Work on COc1ccc(NC2c3ccccc3C(=O)N2c2ccccn2)cc1 (centres undefined) yielded an inhibition of 0.4%. Work on COc1ccc(C(C)=O)cc1CSc1nnc(Nc2ccc(C)cc2)s1 yielded an inhibition of 7.09%. In the case of Cc1nn2c(-c3cccnc3)ccnc2c1-c1ccccc1, the inhibition is reported as -4.51%. For COc1ccc(N2C(=O)CC(C#N)=C2N)cc1, the inhibition was 17.1%. With COc1ccc(-n2nc(C)c3c(=O)c4c([nH]c32)CCCC4)cc1 the inhibition was 7.61%. With Cc1cccc(NC(=O)CN2C(=O)C(C)Oc3ccccc32)n1 (centres undefined) the inhibition was -5.84%. CN1C(=O)Cc2cc(S(=O)(=O)N3CCN(c4ccc(Cl)cc4)CC3)ccc21 gave an inhibition of 3.82%. C=CCc1c(C)nc(C)nc1N/N=C/c1ccccc1O gave an inhibition of -9.46%. COc1ccc(OCCCC(=O)OC(C)C(=O)Nc2cccc(C(C)=O)c2)cc1 (centres undefined) showed an inhibition of 15.1%. For O=C(Cn1cc([N+](=O)[O-])ccc1=O)NCc1ccc(Cl)cc1Cl, the inhibition was -7.2%. In the case of COC(=O)c1ccc(CNCC(O)COc2ccc(-c3ccccc3)cc2)cc1 (centres undefined), the inhibition is reported as 10.8%. Compound CC(C)N(CCNCC(O)COc1ccc(C(C)(C)c2ccccc2)cc1)C(C)C (centres undefined) has an inhibition of -17.3%. COc1ccc(OC)c(-n2nnnc2SCC(=O)NCc2ccc3c(c2)OCO3)c1 showed an inhibition of 0.94%. For c1ccc2c(c1)[nH]c1cnccc12, the inhibition was 7.53%. Compound COc1ccc2[nH]c3c(Cl)ncnc3c2c1 has an inhibition of 1.3%. COc1ccc2[nH]c3c(=S)nc[nH]c3c2c1 gave an inhibition of 3.32%. Work on c1ccc2c(c1)[nH]c1ccncc12 yielded an inhibition of -9.87%. COc1cc(NC(=O)CSc2nnc(-c3ccncc3)n2C2CCCCC2)ccc1NC(=O)c1ccco1 showed an inhibition of -17.8%. Compound Cc1cc(C)c(S(=O)(=O)N2CCC(C(N)=O)CC2)cc1C has an inhibition of 16.3%. COc1ccc(-c2sc(Nc3ccc(F)c(F)c3F)nc2CCC(=O)NN)cc1 gave an inhibition of 4.23%. With CS(=O)(=O)N1N=C(c2ccco2)CC1c1ccccc1 (centres undefined) the inhibition was -3.63%. For NC(=O)C1CCN(C(=O)/C=C/c2cc(Br)ccc2F)CC1, the inhibition was -0.48%. In the case of CCOC(=O)CNC(=S)NN(C)C, the inhibition is reported as 10.8%. Work on CC(C)(C)OC(=O)N[C@@H](Cc1ccccc1)C(=O)N1CCC(C(=O)N[C@@H](CCC(N)=O)C(=O)O)CC1 yielded an inhibition of -2.12%. CCOc1ccc(CCNC(=O)c2cc(=O)[nH]c3ccc(S(=O)(=O)N(CC)CC)cc23)cc1OCC showed an inhibition of -9.13%. O=C1C(=O)c2cccc3cccc1c23 gave an inhibition of -2.11%. O=C1C=C(O)c2cccc3cccc1c23 gave an inhibition of -13.1%. With CCOc1cc(N2CCOCC2)c(OCC)cc1NC(=O)CC12CC3CC(CC(C3)C1)C2 the inhibition was -0.45%. In the case of COc1ccccc1Nc1nc(Cl)nc(NC(C)(C)C)n1, the inhibition is reported as -9.98%. Work on Clc1ccc(-c2nc(Cc3ccccc3)no2)cc1 yielded an inhibition of 11.6%. With OCCNCc1cc(Br)ccc1OCc1ccccc1 the inhibition was -2.3%. OCCNCc1cc(Br)ccc1OCc1ccc(F)cc1 showed an inhibition of 10.4%. Compound CCSP1(=S)N=C(N2CCOCC2)C(C#N)=C2CCCN21 (centres undefined) has an inhibition of -5.06%. Compound Cc1cccc(NCC(=O)N/N=C\c2cccn2C)c1 has an inhibition of -0.18%. O=C(NNC(=O)c1cccs1)c1ccco1 showed an inhibition of 0.32%. Compound O=C(NNC(=O)c1ccccc1O)c1ccco1 has an inhibition of 14.9%. For O=C(NC(=S)Nc1ccc(NC(=O)c2cccs2)cc1)c1ccco1, the inhibition was -1.46%. For O=C(NC(=S)NNC(=O)c1cc2ccccc2cc1O)c1ccco1, the inhibition was -70.1%. Work on O=C(NNC(=O)c1cccs1)c1ccc(Br)o1 yielded an inhibition of -19.9%. With COc1ccc(C(=O)NNC(=S)NC(=O)/C=C/c2cccs2)cc1 the inhibition was 12%. Work on O=C(NC(=S)NNC(=O)c1ccccc1O)c1cccs1 yielded an inhibition of 7.92%. O=C(Nc1ccc(NC(=O)c2cccs2)cc1)c1ccc(Br)o1 gave an inhibition of 3.54%. Cc1ccc(-c2nnn(CC(=O)Nc3ccccc3N3CCOCC3)n2)cc1 showed an inhibition of -3.19%. Compound COC(=O)C(O)(c1ccc(N(C)C(=O)OC(C)C)cc1)C(F)(F)F (centres undefined) has an inhibition of 0.83%. Compound CCOc1ccc(S(=O)(=O)N(C)c2ccc(OCC(=O)NC3=NCCS3)cc2)cc1 has an inhibition of -20.3%. With O=C(Nc1cccnc1Cl)c1cc(-c2ccc(F)cc2)on1 the inhibition was 5.5%. Compound CCN(CCn1cccn1)C(=O)c1cc(COc2ccc(F)c(F)c2)on1 has an inhibition of 6.34%. CCOC(=O)c1nc2c(=O)n(C)c(=O)n(C)c2n(C)c1=O gave an inhibition of 2.99%. Compound Cc1cccc(NC(=O)CSc2nnc(NC(=O)C3CC3)s2)c1C has an inhibition of 3.53%. Work on O=C(NC(=S)NNC(=O)c1ccco1)c1ccccc1 yielded an inhibition of 21.3%. O=C(NC(=S)NNC(=O)c1ccco1)c1ccc(F)cc1 showed an inhibition of 0.37%. Work on O=C(Cc1ccc(Cl)cc1)NNC(=S)NC(=O)c1cccs1 yielded an inhibition of 11.9%. O=C(Cc1ccccc1)NNC(=O)c1cccs1 gave an inhibition of 6.4%. With CC(=O)N1CCN(c2ccccc2NC(=O)Cc2ccc(Cl)cc2)CC1 the inhibition was -3.34%. In the case of COC(=O)C(Cc1ccc(O)cc1)NC(=O)CCNC(=O)c1ccco1 (centres undefined), the inhibition is reported as -6.89%. Work on CCCc1cc(CN(C)C(=O)CC2C(=O)NCCN2Cc2ccccc2C)[nH]n1 (centres undefined) yielded an inhibition of -5.02%. Compound CC(NS(=O)(=O)c1ccccc1)C(=O)NCc1ccco1 (centres undefined) has an inhibition of 4.53%. Cc1ccc(Nc2cc(C)c3ccc(O)cc3n2)cc1C gave an inhibition of 9.14%. Compound COc1ccc(Nc2cc(C)c3ccccc3n2)cc1 has an inhibition of -2.31%. In the case of COC(=O)c1cc(Nc2cc(C)c3c(O)cccc3n2)cc(C(=O)OC)c1, the inhibition is reported as -3.04%. In the case of CC(=O)Nc1ccc(Nc2cc(C)c3ccccc3n2)cc1, the inhibition is reported as -5.65%. In the case of Cc1ccc(-c2cc(C(=O)OCC(=O)Nc3ncc(C(F)(F)F)cc3Cl)c3ccccc3n2)cc1, the inhibition is reported as -6.32%. With O=C(CN1c2ccccc2S(=O)(=O)c2ccccc21)Nc1ccccc1F the inhibition was 2.92%. CC(NC(=O)Cn1ncc(Cl)c(Cl)c1=O)C12CC3CC(CC(C3)C1)C2 (centres undefined) gave an inhibition of -18.9%. O=C(CN1C2=NCCCN2c2ccccc21)c1ccc2c(c1)OCO2 showed an inhibition of 28.1%. In the case of O=C(CN1C2=NCCN2c2ccccc21)c1ccc(Br)s1, the inhibition is reported as 13.2%. Compound O=C(O)CN1C2=NCCCN2c2ccccc21 has an inhibition of -7.68%. For O=C(CN1C2=NCCCN2c2ccccc21)c1cccs1, the inhibition was 9.76%. CCOC(=O)Nc1cc(Br)c2c(c1)OCCO2 showed an inhibition of 9.05%. In the case of CCCC[C@@H]1C[C@H]1[C@@H](NC(=O)c1ccco1)c1ccc(C(=O)OC)cc1, the inhibition is reported as -1.55%. COc1ccc(CNC(=O)c2ccc3c(=O)n(-c4ccccc4)c(=O)[nH]c3c2)cc1 gave an inhibition of 9.07%. With Cc1cccc2cc(CN(CCCO)C(=O)Nc3cccc(Cl)c3)c(=O)[nH]c12 the inhibition was -2.46%. Compound C=CCNc1nc(C(=O)OCC(=O)c2ccc(Cl)cc2)cs1 has an inhibition of 0.24%. CS(=O)(=O)Nc1cccc(C2=NN(C(=O)c3ccc(F)cc3)C(c3cccs3)C2)c1 (centres undefined) showed an inhibition of -1.48%. For O=C1C2C(C(=O)N1/N=C/c1ccc([N+](=O)[O-])o1)C1C=CC2C12CC2 (centres undefined), the inhibition was -7.07%. Work on O=C1OCCN1/N=C/c1ccc([N+](=O)[O-])o1 yielded an inhibition of -7.99%.
